{"source": "PubChem BioAssay (EPA / NIEHS)", "note": "“And” between values parts separate entries of the source, which are not always exact repeats. Equal values may be shown once. Inconclusive results are not listed. The source made the active and inactive calls. Rule for the calls: active = hit-call score of the fitted dose curve at least 0.9, where 1 is the maximum; inconclusive = response in the unintended direction; inactive = score below 0.9."}
{"biological_target": "Cellular tumor antigen p53 (Homo sapiens) (UniProt P04637)", "sequence (P04637 whole entry, looked up)": "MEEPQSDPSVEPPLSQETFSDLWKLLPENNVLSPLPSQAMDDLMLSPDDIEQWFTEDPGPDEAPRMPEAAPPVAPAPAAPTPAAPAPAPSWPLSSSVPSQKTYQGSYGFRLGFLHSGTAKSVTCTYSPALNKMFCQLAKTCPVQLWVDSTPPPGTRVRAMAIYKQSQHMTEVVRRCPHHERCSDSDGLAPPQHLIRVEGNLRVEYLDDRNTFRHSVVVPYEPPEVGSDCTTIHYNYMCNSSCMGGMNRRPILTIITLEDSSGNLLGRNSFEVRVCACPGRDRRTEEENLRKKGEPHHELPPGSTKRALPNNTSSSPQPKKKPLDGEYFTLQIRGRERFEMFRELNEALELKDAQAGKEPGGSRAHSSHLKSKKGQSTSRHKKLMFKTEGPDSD", "assay": "TOX21_p53_BLA_p4_ratio: Tox21 HCT-116 p53 Agonism Beta-lactamase Assay, Ratio, Phase 4 (AID 2283601)", "outline": "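HCT116 cells carrying an inducible beta-lactamase reporter were plated at 4000 cells/well, rested 5 h, then exposed to compounds in DMSO (217-fold dilution) for 16 h at 37C. CCF4-AM substrate was loaded 2 h at room temperature; 460/530 nm emission ratio scored gain-of-signal versus DMSO.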"}
{"smiles": "CCCCCCC(C)O", "note": "(centres undefined)", "outcome": "inactive"}
{"smiles": "C=C1CC/C=C(\\C)CC[C@@H]2[C@@H]1CC2(C)C", "outcome": "inactive"}
{"smiles": "CCOC(=O)COC(=O)c1ccccc1C(=O)OCC", "outcome": "inactive"}
{"smiles": "CC(C)CCOC(=O)CC(C)C", "outcome": "inactive"}
{"smiles": "CCCc1ccc(N)cc1", "outcome": "inactive"}
{"smiles": "S=c1[nH][nH]c(=S)s1", "outcome": "inactive"}
{"smiles": "Nc1ccc(O)c(N)c1", "outcome": "inactive"}
{"smiles": "CC(=O)C1C(=O)C=C(C)OC1=O", "note": "(centres undefined)", "outcome": "inactive"}
{"smiles": "CCCCOCCOC(=O)c1ccccc1C(=O)OCCOCCCC", "outcome": "inactive"}
{"smiles": "CC(=O)OC(C)(C)C", "outcome": "inactive"}
{"smiles": "Cc1cc(N)n(-c2ccccc2)n1", "outcome": "inactive"}
{"smiles": "C=C(C)C(=O)OCCC(C)OC(=O)C(=C)C", "note": "(centres undefined)", "outcome": "inactive"}
{"smiles": "CCCCCC1CCC(=O)O1", "note": "(centres undefined)", "outcome": "inactive"}
{"smiles": "c1ccc(-c2nn[nH]n2)cc1", "outcome": "inactive"}
{"smiles": "CCCCC(CC)COCCO", "note": "(centres undefined)", "outcome": "inactive"}
{"smiles": "CC(C)(O)CCc1ccccc1", "outcome": "inactive"}
{"smiles": "CN(C)CCC=C1c2ccccc2CCc2ccccc21", "outcome": "inactive"}
{"smiles": "CCCCN(CCCC)CCCCCCN(CCCC)CCCC", "outcome": "inactive"}
{"smiles": "C/C=C(\\C)C(=O)OC/C=C(\\C)CCC=C(C)C", "outcome": "inactive"}
{"smiles": "CCCc1ccc(O)cc1", "outcome": "inactive"}
{"smiles": "CC(O)CNCC(C)O", "note": "(centres undefined)", "outcome": "inactive"}
{"smiles": "CCCCCc1cccc(=O)o1", "outcome": "inactive"}
{"smiles": "CCCCCCCCOC(C)=O", "outcome": "inactive"}
{"smiles": "CCCCOCCOCCOCCO", "outcome": "inactive"}
{"smiles": "CC1=CCC(=C(C)C)CC1", "outcome": "inactive"}
{"smiles": "C#C[C@]1(O)CC[C@H]2[C@@H]3CCc4cc(O)ccc4[C@H]3CC[C@@]21C", "AC50": "6.65 µM (active) and 13.5 µM (active) and 8.18 µM (active)"}
{"smiles": "CCC(C)(C)C1CCC(OC)CC1", "note": "(centres undefined)", "outcome": "inactive"}
{"smiles": "CC(=O)CC(=O)N(C)C", "outcome": "inactive"}
{"smiles": "CC(=O)c1cccnc1", "outcome": "inactive"}
{"smiles": "C=CC(=O)OCCCCCC", "outcome": "inactive"}
{"smiles": "CCCCCCCOC(C)=O", "outcome": "inactive"}
{"smiles": "CC1(C)CC(=O)CC(C)(C)N1", "outcome": "inactive"}
{"smiles": "C=CCOCC(O)CO", "note": "(centres undefined)", "outcome": "inactive"}
{"tested_on": "not listed separately", "assay": "CCTE_Simmons_CellTiterGLO_HEK293T: Viability Assessment in CCTE's Assays for Thyroperoxidase (TPO) Inhibition, Simmons Lab (AID 2283665);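 for AC50: cells exposed to compound for 24 h before readout; actives reduce ATP signal below DMSO vehicle meaning cytotoxicity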", "outline": "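HEK293T, 10 000 cells/well, DMEM + 1% FBS; 8-pt titration 5 nM–87.5 uM [final], 0.5% DMSO; 24 hr, 37C, 5% CO2; CellTiter-Glo luminescence; n=3 biological replicates.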"}
{"smiles": "CCCc1ccc(N)cc1", "outcome": "inactive"}
{"smiles": "CCCCCCCCOC(=O)c1ccc(O)cc1", "AC50": "24.4 µM (active)"}
{"smiles": "O=C1OC2(c3ccc(O)cc3Oc3cc(O)ccc32)c2ccccc21", "outcome": "inactive"}
{"smiles": "CCCc1ccc(O)cc1", "AC50": "87.9 µM (active)"}
{"smiles": "O=C(O)CS", "outcome": "inactive"}
{"smiles": "C#C[C@]1(O)CC[C@H]2[C@@H]3CCc4cc(O)ccc4[C@H]3CC[C@@]21C", "AC50": "37.5 µM (active)"}
